ST2 inh: inhibitors of human ST2 (IL1RL1) binding to IL-33 | AlphaLISA ST2-Fc/biotin-IL-33 interaction, 1 h | inhibition, % for hits at 17 µM | 78,000 compounds, 2.3% hits | AID 1259354; in the data active means inhibition above about 30%
Target sequence (Q01638 whole entry, looked up): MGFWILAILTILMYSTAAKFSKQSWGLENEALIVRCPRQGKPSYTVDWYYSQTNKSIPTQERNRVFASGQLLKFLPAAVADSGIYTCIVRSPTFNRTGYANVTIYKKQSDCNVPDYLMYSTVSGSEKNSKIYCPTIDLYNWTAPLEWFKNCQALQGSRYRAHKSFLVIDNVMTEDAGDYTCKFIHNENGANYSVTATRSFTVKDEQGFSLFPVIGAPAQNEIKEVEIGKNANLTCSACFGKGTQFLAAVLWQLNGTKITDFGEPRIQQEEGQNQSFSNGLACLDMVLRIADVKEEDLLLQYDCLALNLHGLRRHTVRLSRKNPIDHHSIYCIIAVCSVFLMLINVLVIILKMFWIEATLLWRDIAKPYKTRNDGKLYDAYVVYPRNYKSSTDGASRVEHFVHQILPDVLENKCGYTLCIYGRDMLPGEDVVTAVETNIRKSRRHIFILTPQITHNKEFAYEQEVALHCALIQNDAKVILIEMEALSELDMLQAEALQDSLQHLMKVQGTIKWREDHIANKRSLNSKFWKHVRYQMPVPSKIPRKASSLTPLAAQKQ
A number is an active result. This excerpt belongs to a sample that is enriched for hits.

Screening Clc1ccc(OCCCCN2CCCC2)c(Br)c1 returned ST2 inh inactive.
Screening O=C(O[C@@H]1Cc2c(O)cc(O)cc2O[C@@H]1c1cc(O)c(O)c(O)c1)c1cc(O)c(O)c(O)c1 returned ST2 inh 31.0%.
For CCN(C(=O)c1ccccc1F)c1ccccc1 the results were ST2 inh inactive.
Screening CCc1nnc(NC(=O)CSc2nc(-c3cccs3)cc(C(F)(F)F)c2C#N)s1 returned ST2 inh inactive.
`CCc1ccccc1NC(=O)c1ccc([N+](=O)[O-])cc1` gave ST2 inh inactive.
For O=[N+]([O-])c1cc(C=Nc2ccc(Br)cc2)ccc1Br the results were ST2 inh inactive.
O=C1NN(c2cc(Cl)cc(Cl)c2)C(=O)/C1=C\c1cccn1-c1ccc([N+](=O)[O-])cc1 was read as ST2 inh inactive.
For COc1ccc(NC(=O)C2CC(Cl)=CCC2C(=O)O)cc1 (stereo not given) the results were ST2 inh inactive.
`O=[N+]([O-])c1ccccc1S(=O)(=O)Nc1cccc(C(F)(F)F)c1` gave ST2 inh inactive.
NCCOCc1ccc(-c2cc3ccccc3o2)cc1 was read as ST2 inh inactive.
Screening CCOC(=O)c1c(C)n(C)c2c1cc(OC(=O)CC)c1ccccc12 returned ST2 inh inactive.
For CCCOc1ccc(C(=O)N2CCOCC2)cc1OC the results were ST2 inh inactive.
Screening CCOc1ccc(N2S(=O)(=O)c3ccccc3S2(=O)=O)cc1 returned ST2 inh inactive.
COc1ccc(NC(=O)CC2SC(N)=NC2=O)c([N+](=O)[O-])c1 (stereo not given) was read as ST2 inh inactive.
For Cc1csc2ncc(C(=O)NCc3ccccc3)c(=O)n12 the results were ST2 inh inactive.
Screening Cn1cnnc1SCC(=O)Nc1ccc(S(=O)(=O)Nc2nccs2)cc1 returned ST2 inh inactive.
For O=[N+]([O-])c1ccc(C(=Nc2ccccc2)NO)cc1 the results were ST2 inh inactive.
CCC(C)N(Cc1cccnc1)C(=O)c1cc(C)nn1CC (stereo not given) was read as ST2 inh inactive.
For O=C(Nc1ccc(N2CCCC2)cc1)c1ccccc1F the results were ST2 inh 68%.
Screening CC(C)Oc1ccc(NC(=O)c2cccs2)cc1 returned ST2 inh inactive.
C=CCOc1nc2c(c(=O)n(Cc3ccc(Br)cc3)c(=O)n2C)n1C was read as ST2 inh 39%.
`O=C1C=CC(=NS(=O)(=O)c2ccccc2)C=C1Br` gave ST2 inh 31%.
For CCOc1ccc(C(=O)c2cccc([N+](=O)[O-])c2)cc1 the results were ST2 inh 31.0%.
Screening COc1cccc(-c2nnnn2[C@H]2CO[C@H]3[C@@H]2OC[C@@H]3NC(=O)c2ccc(C(F)(F)F)cc2)c1 returned ST2 inh inactive.
For CC(C)NC(=O)CCS(=O)(=O)c1cccc2nsnc12 the results were ST2 inh inactive.
Screening COc1cccc(CN2CCc3nnc(C(C)NC(=O)CCc4ccccc4)n3CC2)c1O (stereo not given) returned ST2 inh inactive.
COc1ccccc1C1CN(CC(=O)N(C)CC2CCN(CC(C)C)C2)Cc2ccccc2O1 (stereo not given) was read as ST2 inh inactive.
For O=C(c1cnc(N2CCN(c3ccccn3)CC2)c2ccccc12)N1CCN(c2ccccn2)CC1 the results were ST2 inh inactive.
For CCCCCCCC/C(=C/CC(=O)O)C(=O)O the results were ST2 inh inactive.
COC(=O)c1ccc(NC(=O)CN2CCN(Cc3ccccc3C)S2(=O)=O)cc1 was read as ST2 inh inactive.
For COCCN(CCOC)CC[C@@H]1CC[C@H](O)[C@@H](C(=O)Nc2ccccc2)O1 the results were ST2 inh 38.0%.
For COc1cc(OC)c(N(C)C(=O)Cc2c(C(=O)O)[nH]c3ccccc23)cc1Cl the results were ST2 inh inactive.
Screening CC1CCc2nc(NC(=O)c3ccc(S(=O)(=O)N4CC(C)CC(C)C4)cc3)sc2C1 (stereo not given) returned ST2 inh inactive.
Screening Cc1ccc(Nc2nc(-c3ccc(F)cc3)cs2)cc1C returned ST2 inh inactive.
O=C1c2ccc(Oc3ccc4c(c3)C(=O)N(c3nccs3)C4=O)cc2C(=O)N1c1nccs1 was read as ST2 inh inactive.
CCOC(=O)c1sc(=Nc2ccccc2)n(-c2ccccc2)c1C was read as ST2 inh inactive.
For Cc1ccc(-c2nnc(Nc3cccc(Cl)c3)c3ccccc23)cc1S(=O)(=O)NCCO the results were ST2 inh inactive.
Screening CCOc1ccc(N=C(c2cccc([N+](=O)[O-])c2)N2CCOCC2)cc1 returned ST2 inh inactive.
Screening O=C(CCc1nc2sc3c(c2c(=O)[nH]1)CCCC3)NC1CCCCCC1 returned ST2 inh inactive.
Screening COCCN(CCOC)C(=O)[C@@H](C)C1CC[C@@]2(C)CC[C@H](NC(=O)c3ccncc3)[C@@H](C)[C@@H]2[C@H]1O (stereo not given in full) returned ST2 inh inactive.
For C#C[C@](O)(c1ccc(OC)c(OC)c1)c1ccc(OC)cc1OC the results were ST2 inh inactive.
For CSc1nc2c(c(=O)[nH]1)C(c1cccc(F)c1)C1=C(CC(C)(C)CC1=O)N2 (stereo not given) the results were ST2 inh inactive.
Screening O=C(COc1ccccc1)N1CCN(c2ccc([N+](=O)[O-])c(NCCc3ccccc3)c2)CC1 returned ST2 inh 33.0%.
`Cc1cn(CC(=O)N2CCCC(Nc3ccc(C(C)C)cc3)C2)c(=O)[nH]c1=O` (stereo not given) gave ST2 inh inactive.
Screening COc1ccc(-c2nc(N)sc2C)cc1OC returned ST2 inh inactive.
`COCCN(CC1CCN(Cc2ccccc2OC)CC1)C(=O)C1CCOCC1` gave ST2 inh inactive.
For CCN(c1ccccc1)S(=O)(=O)c1cc([N+](=O)[O-])ccc1N the results were ST2 inh 32.0%.
Screening O=C(N[C@H]1CCN2C(=O)[C@@H](Cc3c[nH]c4ccccc34)NC(=O)[C@H]12)c1ccccc1 returned ST2 inh 79%.
Screening O=C1c2ccccc2C(=O)N1CCc1ccccc1 returned ST2 inh inactive.
CN(C)C(=O)CSc1nnc(-c2ccc(NC(=O)c3ccccc3F)cc2)n1C was read as ST2 inh inactive.
`COc1ccc(-c2nnc([C@H]3CCN(Cc4ccc(F)cc4)C3)o2)cc1` gave ST2 inh inactive.
`O=C(COc1ccc2c3c(c(=O)oc2c1)CCC3)c1ccccc1` gave ST2 inh inactive.
For Cc1cccc(C2=N/C(=C\c3ccc(Br)cc3)C(=O)O2)c1 the results were ST2 inh inactive.
`O=C(C1CCCN(C2CCN(c3nc4ccccc4s3)CC2)C1)N1CCCC1` (stereo not given) gave ST2 inh inactive.
For CC(C)CC(=O)Nc1ccnn1C1CCN(Cc2ccc(Cl)s2)CC1 the results were ST2 inh inactive.
For CO[C@H]1CN(C(=O)c2cccc3[nH]c(C)nc23)CC[C@H]1N the results were ST2 inh inactive.
For COc1cc(NC(=O)CSc2nnc(-c3ccco3)c(-c3ccco3)n2)cc(OC)c1 the results were ST2 inh 31%.
Screening CCNCCC1CCC(=O)N1CC1C2CC3CC(C2)CC1C3 (stereo not given) returned ST2 inh inactive.
`CCOc1cc(CN2CCCC(C(=O)N(CC)CC)C2)ccc1O` (stereo not given) gave ST2 inh inactive.
`COc1ccccc1C1C(C(=O)Nc2nc3ccccc3s2)=C(C)NC2=C1C(=O)CCC2` (stereo not given) gave ST2 inh inactive.
`c1ccc(N2CCN(Cc3ccco3)CC2)cc1` gave ST2 inh inactive.

Compound activity deposited in PubChem BioAssay by Paczesny and Yang Labs, IUPUI and University of Michigan.
